# Measured values taken from PMC13541613, “GHT-SELEX demonstrates unexpectedly high intrinsic sequence specificity and complex DNA binding of many human transcription factors”.
# Molecular target: ZNF721 DBD2 (Homo sapiens, UniProt Q8TF20-2 395-923)
# Assay: HT-SELEX; 20 mM HEPES pH 7, 140 mM KCl, 5 mM NaCl, 1 mM K2HPO4, 2 mM MgSO4, 100 uM EGTA, ZnSO4, 0.1% Tween20; room temperature, 1 h; high values mean tight binding
# Details: protein: ivt; tags: eGFP (N-terminal); dsDNA, one strand shown
# Procedure, shortened: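 Bead-immobilised tagged transcription factor (full-length or DNA-binding-domain fragment), made in HEK293 lysate or cell-free extract, was incubated with a randomized 40-base DNA library. Binding was for 1 h at room temperature in HEPES/KCl low-stringency buffer with Tween20. After washing and heat elution, bound DNA was PCR-amplified over successive cycles and Illumina-sequenced (~3 million 60 bp reads per sample). Binding signal is a relative k-mer count in selected reads; higher means tighter binding.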
# Sequence of ZNF721 DBD2 (Q8TF20 383-911): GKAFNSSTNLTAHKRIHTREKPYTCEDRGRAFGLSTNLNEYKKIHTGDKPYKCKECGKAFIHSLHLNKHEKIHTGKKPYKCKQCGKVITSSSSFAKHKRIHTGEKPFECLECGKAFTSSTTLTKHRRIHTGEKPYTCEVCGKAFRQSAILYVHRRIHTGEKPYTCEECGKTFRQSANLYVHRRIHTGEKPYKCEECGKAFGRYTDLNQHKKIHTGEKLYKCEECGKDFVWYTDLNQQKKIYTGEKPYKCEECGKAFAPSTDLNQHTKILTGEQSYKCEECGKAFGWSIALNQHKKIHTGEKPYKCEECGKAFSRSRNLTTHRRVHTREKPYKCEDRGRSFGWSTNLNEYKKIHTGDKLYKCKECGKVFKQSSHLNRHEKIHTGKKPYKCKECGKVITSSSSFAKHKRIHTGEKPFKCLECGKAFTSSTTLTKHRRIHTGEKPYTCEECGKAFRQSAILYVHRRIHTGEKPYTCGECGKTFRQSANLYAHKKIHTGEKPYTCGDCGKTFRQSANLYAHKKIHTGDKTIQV
row,Sequence,binding signal [relative 10-mer count]
1,CCACCCTACC,0.00839
2,CACCCAACCC,0.00252
3,ACCCCCGCCC,0.00348
4,AAAAAGAAGC,0.0126
5,AGCATCTCCA,0.121
6,CAAAAAGCAG,0.172
7,ACCGCCCCAC,0.00252
8,CCCCCTCCTC,0.00395
9,CACTTCATAC,0.00144
10,CCACAAAAAA,0.0663
11,CCCCCCAACC,0.00707
12,CCACCACGCC,0.00587
13,CCACACCCCA,0.00503
14,CCTCACCCCC,0.0018
15,CCCCGTCCCC,0.00192
16,CACCCCCACA,0.00779
17,GCTTCATACA,0.0018
18,CTCCCTCCCC,0.00312
19,ACCCCCCACC,0.00491
20,CCTCCACCAC,0.00923

row,Sequence,binding signal [relative 10-mer count]
1,CCCCCGCGCC,0.00336
2,CTTTTTTTTC,0.0669
3,AGAAAAAAAG,0.035
4,AGGATACACT,0.116
5,CACCCACCTC,0.00312
6,CGCCTCCCCC,0.00336
7,CCCACCGCCC,0.00551
8,CCCCCGCCCG,0.00192
9,CCCTACCACC,0.0144
10,CCCTCCCCCG,0.00467
11,GCTTTTTTCC,0.0308
12,AAAAAAGCTG,0.00707
13,ACCCCACCCC,0.00324
14,CCACCACCGC,0.00503
15,ACCGCCCCCC,0.00132
16,AGTGTATCCA,0.197
17,GCCACCCACC,0.00312
18,CCGCCCCCTC,0.00324
19,ACAAAAAACA,0.172
20,AACAGCATGA,0.308
